# Laboratory results taken from PubChem BioAssay AID430 (Sanford-Burnham Center for Chemical Genomics, 2006).
# In all, about 63,000 compounds went through this assay and about 1,100 (1.7%) were called active. Only a selection was taken, and actives are over-represented in it overall. Results with a measured potency or affinity are listed apart. A number with no mark means an inactive call. No stated cut-off is given here; in the data, active means cytotoxicity above about 50%; inactive means the rest.
# Assay: cytotoxicity in HPDE-C7 cells, cell-based, fluorescence, HTS (AID 430);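 further: cells exposed to compound for 48 hours before viability readout; 0% = vehicle and 100% = reference cytotoxic drug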
# Conditions: HPDE-C7 pancreatic duct cells viability, at 10 µM, hits give high values
row,Structure (SMILES),cytotoxicity
1,O=S(=O)(c1cccc(Cl)c1Cl)N1CCCCC1,-8.6%
2,Cc1cccc(N2CCN(C(=O)c3ccc(Cl)c(S(=O)(=O)NCc4ccco4)c3)CC2)c1C,65.8% (active)
3,N#Cc1cc2c(nc1SCC(=O)Nc1sc3c(c1C#N)CCC3)CCCCC2,23.2%
4,Cc1ccc2[nH]c3c(N4CCCCCC4)ncnc3c2c1,23.7%
5,O=C(Nc1ccc(Oc2ccc(S(=O)(=O)N3CCOCC3)cn2)cc1)c1ccco1,2.4%
6,CCNC(=O)CSc1nc2ccccc2c(=O)n1OC,-1%
7,CCn1c(Cc2ccc(OC)cc2)nnc1SCC(=O)Nc1nc2ccccc2s1,-6%
8,O=C(NC1CCN(C(=O)N2c3ccccc3Sc3ccccc32)CC1)c1ccco1,-12.6%
9,CC1CCCCN1S(=O)(=O)c1ccc(C(=O)Nc2nnc(-c3ccccc3Cl)o2)cc1 (centres undefined),57.4% (active)
10,Cc1cccc(C(=O)OCc2cc3ccccc3[nH]c2=O)c1,8.5%
11,COc1cccc(C=NCCNC(=O)c2nonc2N)c1O,9.3%
12,CCN(CCN(C)C)C(=O)Cn1ncc2c1-c1cc(C)ccc1OC2,-7.1%
13,Cn1c(=O)c2c(ncn2CC(=O)N2CCN(c3ccc(F)cc3)CC2)n(C)c1=O,4.3%
14,Clc1ccc(OCc2nc(-c3ccncc3)no2)c(Cl)c1,-6.9%
15,COc1ccc(-c2noc(COc3ccc(C)c(C)c3)n2)cc1OC,3.4%
16,CSCCC(NC(=O)c1cc(CC(C)C)oc1C)C(=O)O (centres undefined),-17.8%
17,Cc1ccc2c(CC(=O)NCc3ccco3)coc2c1C,64.7% (active)
18,COc1cc(NC(=O)Cc2nn(C)c(=O)c3ccccc23)cc(OC)c1,19.8%
19,Cc1cc(N2CCN(C(=O)c3ccco3)CC2)n2nc(C)c(-c3ccccc3)c2n1,7.9%
20,NC1=NC2(CCN(Cc3ccccc3)CC2)n2c(nc3ccccc32)N1,0.8%
21,C=CCn1c(N)c(C(=O)Nc2ccccc2)c2nc3ccccc3nc21,66.5% (active)
22,CNC(=O)CCn1nc(-c2ccc(Cl)cc2)c2ccccc2c1=O,10.8%
23,Cc1ccc(NC(=O)CSc2nnc(CNC(=O)c3c(F)cccc3Cl)o2)cc1,-9.7%
24,c1cn2c(NC3CCCC3)c(-c3ccc(N4CCOCC4)cc3)nc2cn1,2.8%
25,FC(F)(F)c1cc(-c2ccco2)nc(-n2nnc3ccccc32)n1,5.9%

row,Structure (SMILES),cytotoxicity
1,CCc1nc2ccc(C(=O)NCc3ccco3)cc2nc1CC,1.5%
2,Cn1c(=O)oc2cc(S(=O)(=O)N3CCCC(C(=O)NCc4cccs4)C3)ccc21 (centres undefined),-3.9%
3,CCCn1nnc(NC(=O)COc2ccc(Cl)cc2)n1,-10.6%
4,CC(=O)N1C(=O)C2(Nc3ccccc3N2)c2ccccc21,-0.7%
5,CC1=CC(C)(C)N(C(=O)c2ccc(F)cc2)c2cc3c(cc21)OCO3,-5.1%
6,CCCn1c(SCC(=O)Nc2nnc(CC)s2)nnc1-c1ccco1,-5%
7,Cc1cccc(N2CCN(c3cccc(C)c3)C2c2cccnc2)c1,52.6% (active)
8,N#Cc1c(SCc2ccccc2)nc(N2CCOCC2)c2c1CCCC2,8.3%
9,CCOc1cc(C(=O)Nc2nnc(C)s2)cc(OCC)c1OCC,-7.4%
10,CCOCC(=O)Nc1ccc(S(=O)(=O)NCCc2ccccc2)cc1,4.2%
11,CCOC(=O)Nc1ccc2c(c1)N(C(=O)CCN1CCOCC1)c1ccccc1S2=O (centres undefined),85.2% (active)
12,OC1CCCN(Cc2ccc3c(c2)Cc2ccccc2-3)C1 (centres undefined),-0.6%
13,O=C(NCc1ccccc1)c1cccc(NC(=O)c2ccco2)c1,44.7%
14,CN1Cc2cc(C(=O)c3cc(Cl)cc(CSc4ncccn4)c3O)cnc2NC1=O,68.2% (active)
15,Cc1cccc(N2CCN(C(=O)c3cc4c(=O)n(C)c5ccccc5c4n3C)CC2)c1C,61.6% (active)
16,COC(=O)C(C)NC(=O)C1CCCN1S(=O)(=O)c1cc(C)c(Cl)cc1C (centres undefined),7.8%
17,COC(=O)C1CCN(C(=O)C(C)Oc2ccc(Cl)cc2Cl)CC1 (centres undefined),-16.4%
18,Cc1cccc(OCCCCCNCCO)c1,9.6%
19,CCn1c(=O)cc(OCC(=O)NCc2ccco2)c2ccccc21,5.8%
20,NS(=O)(=O)c1ccc(S(=O)(=O)N(Cc2ccccc2F)CC2CCCO2)cc1 (centres undefined),-0.3%
21,O=c1[nH]cnc2c1oc1ccccc12,1.3%
22,CCCCc1ccc(-c2ccc(C)cc2O)nc1,-28.6%
23,CCOC(=O)c1c(C)c(C(=O)Nc2ccccc2)c(C)n1CC,4.4%
24,Cc1ccc(-n2cc(-c3ccccc3)[nH]c2=O)cc1F,-20.5%
25,Clc1ccccc1Cn1nnc2c(Nc3ccccc3)ncnc21,-6.8%

row,Structure (SMILES),cytotoxicity
1,O=C(Nc1ccc2oc(=O)ccc2c1)c1cccnc1,3%
2,COc1cc(-c2nnc(COc3ccc4ccccc4c3)o2)cc(OC)c1OC,34.6%
3,C=CCOc1nc2c(c(=O)n(Cc3ccc(Cl)cc3)c(=O)n2C)n1C,6.6%
4,CCCN1CN(Cc2ccco2)c2nc3ccccc3n2C1,-15.1%
5,CCCC(c1nnnn1C(C)(C)CC)N(Cc1ccco1)Cc1cc2ccc(OC)cc2[nH]c1=O (centres undefined),72.9% (active)
6,Cc1cccc(C)c1NC(=O)C(c1ccccc1)N1CCC2(CC1)OCCO2 (centres undefined),9.2%
7,COc1ccc(-c2[nH]ncc2Oc2ccccc2OC)c(O)c1,6.8%
8,CC1=C(C(=O)OC2CCCCC2)C(c2ccc(C)o2)C2=C(CCCC2=O)N1 (centres undefined),-7%
9,Cc1cccc(NC(=O)C2CCN(S(=O)(=O)c3c(C)nn(C)c3C)CC2)n1,1.6%
10,O=C(CCN1CCN(CCC(=O)c2ccccc2)CC1)c1ccccc1,-22.9%
11,COc1cc(CO)cc(-c2cc(CO)cc(OC)c2OC)c1OC,4%
12,Cc1cc(NC(=O)COC(=O)CSCc2ccc(Cl)c(Cl)c2)no1,-5.6%
13,COc1ccccc1CC(=O)N1CCN(c2cccc(C(F)(F)F)c2)CC1,-10.2%
14,COc1ccccc1-c1cc(C(F)(F)F)nc(N2CCOCC2)n1,-5.9%
15,CCn1cnc2c1c(=O)n(CC(=O)Nc1cc(C)on1)c(=O)n2Cc1ccccc1,0%
16,Cc1cc(C(=O)Nc2sc3c(c2C#N)CCCC3)no1,-1.6%
17,Cc1cc(NC(=O)COc2cccc3cccnc23)no1,7.3%
18,COc1cc2c(=O)n(-c3ccc(C)cc3)c(=O)n(CC(=O)c3ccc4c(c3)OCO4)c2cc1OC,6.8%
19,COc1ccc(CCNC(=O)CSc2nnnn2-c2ccccc2OC)cc1OC,8%
20,Cn1cccc1CNC(=O)Nc1ccc(Cl)cc1,-23.2%
21,COc1ccc(-c2noc(CSc3nc4ccccc4c(=O)n3-c3ccccc3)n2)cc1OC,-10.3%
22,COc1ccc(NC(=O)c2cccc(-n3cnnn3)c2)cc1,-1.7%
23,COc1cccc(-c2nnc(NC(C)=O)o2)c1,7.6%
24,CC(=O)N1CCN(Cc2cc(=O)n3cc(Cl)c(C)c(Cl)c3n2)CC1,-7.9%
25,C(=C\CSc1nnnn1-c1ccccc1)/CSc1nnnn1-c1ccccc1,-4.4%

row,Structure (SMILES),cytotoxicity
1,Cc1nc2ccc(F)cc2cc1C(=O)NCC1CCCO1 (centres undefined),14.8%
2,COc1ccc(OC)c(-c2cc(C(=O)Nc3cc(C)n(Cc4ccc(Cl)cc4)n3)no2)c1,62.5% (active)
3,O=C(NCc1ccccn1)c1coc(=O)c(Br)c1,52.2% (active)
4,c1coc(-c2nc3ccccc3nc2-c2ccco2)c1,-5.7%
5,C(=N\n1cnnc1)/c1cn(-c2cccs2)nc1-c1ccccc1,-5.7%
6,CSc1ncc(Cl)c(C(=O)Nc2ccc(S(=O)(=O)N3CCOCC3)cc2)n1,7.9%
7,Cc1ccc2nc(NCCO)nc(-c3ccccc3)c2c1,16.6%
8,COc1ccc(C(=O)N(Cc2nc(-c3ccc(C)cc3)no2)C2CCCCC2)cc1OC,9.2%
9,CCCCS(=O)(=O)NC1=NCN(CCO)CN1,-7.4%
10,COCc1nnc(NC(=O)c2ccc(S(=O)(=O)N(C)C3CCCCC3)cc2)o1,47.9%
11,O=C(NCC(=O)N(Cc1ccc(F)cc1)C(C(=O)NC1CCCC1)c1ccco1)c1ccco1 (centres undefined),-8.4%
12,Cc1ccc2ncccc2c1NS(=O)(=O)c1ccccc1,-17.3%
13,O=C(Nc1ccc(-c2noc(CCc3ccccc3)n2)cc1)c1cccnc1,58.7% (active)
14,COc1ccc(Nc2cc(C(=O)NCCCN3CCN(C)CC3)c3ccccc3n2)c(OC)c1,2%
15,CN(CCNC(=O)Cn1c(=O)sc2ccccc21)Cc1ccccc1,10.4%
16,COc1ccccc1-n1nnnc1SCc1ccccc1,-13.8%
17,CCOc1ccc(C2=Nn3c(nnc3-c3ccc(OC)cc3)SC2)cc1,45.9%
18,CCOC(=O)N1CCN(Cc2cc(=O)oc3ccc4ccccc4c23)CC1,14.3%
19,COc1ccc(-n2ncc3c(N4CCN(c5cc(C)ccc5C)CC4)ncnc32)cc1,1.5%
20,COC(=O)c1sc(N)c(C(=O)OC)c1COC(=O)c1c(C)noc1C,64.9% (active)
21,CC1(C)CC(=O)C2=C(C1)Oc1ncn(CCCn3ccnc3)c(=N)c1C2c1ccccc1 (centres undefined),5.8%
22,CCOC(=O)c1[nH]c(C)c(C(=O)NCc2ccc(C)cc2)c1C,-17.6%
23,CCOc1ccc(C(=O)COC(=O)CC)cc1,-1.4%
24,O=C(NCc1ccco1)C1CCN(S(=O)(=O)c2ccc(-n3cnnn3)cc2)CC1,-7.4%
